Results filed as inconclusive are left out. The source made the active and inactive calls. Unless noted, calls follow the shape of the full dose curve.
Assays:
[1] = Nuclear factor erythroid 2-related factor 2/antioxidant responsive element (Nrf2/ARE) small molecule agonists: qHTS cell viability counter screen in human keratinocytes (AID 1919968; active = well fitted curve in the direction sought with a large enough effect in the repeat runs; an effect the other way counts as inactive or inconclusive; also: nearly all actives have a fitted effect of over 55% in size)
In short: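 KeratinoSens cells (HaCaT keratinocytes stably carrying an ARE-luciferase reporter) were seeded at 1,500 cells/well and rested 5 h at 37 C/5% CO2. They were then exposed to compounds in DMSO for 23 h. Viability was read by CellTiter-Fluor fluorescence after 1 h.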

[2] = target: Gonadotropin-releasing hormone receptor (Homo sapiens) (UniProt P30968); test: Human gonadotropin-releasing hormone receptor (GnRHR) small molecule agonists, calcium flux assay in GnRHR-HEK293 cells (AID 1920063); also: nearly all actives have a fitted effect of over 35% in size
In short: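 HEK293 cells stably expressing human GnRHR were plated 18 h at 37 °C, loaded with calcium dye 1 h at 37 °C, then given compound in agonist mode; fluorescence (Ex/Em 480/540) read kinetically for 3 min at 1 s intervals.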

[3] = target: KiSS-1 receptor (Homo sapiens) (UniProt Q969F8); test: Human kisspeptin (KISS1R) small molecule agonists, calcium flux assay in KISS1R-HEK293 cells (AID 1920064; active = well fitted curve in the direction sought with a large enough effect in the repeat runs; an effect the other way counts as inactive or inconclusive)
In short: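 HEK293 cells stably expressing human KISS1R were plated 18 h at 37 °C, loaded with calcium dye for 1 h at 37 °C, then given compound by pin tool. Fluorescence (Ex/Em 480/540) was read kinetically for 3 min.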

[4] = G protein-coupled receptor (GPCR) small molecule agonists, calcium flux assay: HEK293 wild type cell line counter screen (AID 1920065)
In short: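 Cells were plated and cultured 18 h at 37 C/5% CO2, then loaded with calcium dye for 1 h at 37 C. Compounds in DMSO were pin-transferred in agonist mode, and fluorescence (Ex/Em 480/540) was read kinetically for 3 min at 1 s intervals.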

[5] = p53 small molecule agonists, cell-based qHTS assay with human liver microsomes (AID 1963577);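 also: p53 response element beta-lactamase reporter cells with liver microsomes plus NADPH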
In short: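 In this qHTS, p53 response-element beta-lactamase cells receive test compound together with a microsome/NADPH activating system (0.5 mg/mL final each) and are incubated 16 h at 37 C before LiveBLAzer fluorescence detection.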

[6] = p53 small molecule agonists, cell-based qHTS assay with rat liver microsomes (AID 1963578)
In short: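 Agonist mode in p53RE-bla reporter cells, with compounds co-incubated 16 h at 37 C alongside 0.5 mg/mL rat liver microsomes and 0.5 mg/mL NADPH (final), followed by a 2 h LiveBLAzer detection step.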

[7] = p53 small molecule agonists, cell-based qHTS assay with rat liver microsomes: qHTS cell viability counter screen (AID 1963580); also: nearly all actives have a fitted effect of over 45% in size
In short: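 p53RE-bla HCT-116 cells (4,000/well) rested 5 h at 37 C, then given Tox21 compounds in DMSO with rat liver microsomes (0.5 mg/mL final) plus NADPH (0.5 mg/mL final) for 16 h at 37 C. Viability read by CellTiter-Glo luminescence after 30 min at room temperature.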

[8] = p53 small molecule agonists, cell-based qHTS assay: qHTS cell viability counter screen (AID 1963581); also: nearly all actives have a fitted effect of over 45% in size
In short: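 p53RE-bla HCT-116 cells were exposed to compounds for 16 h at 37 C; after the beta-lactamase FRET read in the same wells, CellTiter-Glo was added and luminescence (intracellular ATP) read after 30 min at room temperature.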

[9] = p53 small molecule agonists, cell-based qHTS assay (AID 1963582; active = well fitted activation curve with a large enough effect in the signal ratio in the repeat runs, not every such curve was filed as active; the % refers to the signal ratio)
In short: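 p53RE-bla beta-lactamase reporter cells rested 5 h at 37 C/5% CO2, then received compounds in DMSO by pin transfer and were incubated 16 h at 37 C. LiveBLAzer B/G FRET substrate was loaded for 2 h at room temperature before fluorescence reading.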

[10] = target: 5-hydroxytryptamine receptor 2A (Homo sapiens) (UniProt P28223); test: 5-hydroxytryptamine receptor 2A (HTR2A) small molecule antagonists, cell-based qHTS assay (AID 1963586); also: nearly all actives have a fitted effect of over 45% in size
In short: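 Antagonist-mode intracellular calcium assay: DOI (4 nM) added after 5 min compound pre-incubation at room temperature to dye-loaded HTR2A-CHO cells. Fluorescence followed for 3 min, sampled every second.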

[11] = target: Muscarinic acetylcholine receptor M1 (Homo sapiens) (UniProt P11229); test: Cholinergic receptor muscarinic 1 (CHRM1) small molecule antagonists, cell-based qHTS assay (AID 1963588); also: nearly all actives have a fitted effect of over 40% in size
In short: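 CHRM1-CHO calcium-flux assay, antagonist mode. Cells were seeded 18 h, dye-loaded 1 h at 37 C and given compound for 5 min at RT, then acetylcholine was added at 50nM. FDSS fluorescence was read 3 min; 15 concentrations, three runs.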

[12] = target: Muscarinic acetylcholine receptor M1 (Homo sapiens) (UniProt P11229); test: Cholinergic receptor muscarinic 1 (CHRM1) small molecule agonists, cell-based qHTS assay (AID 1963589); also: nearly all actives have a fitted effect of over 35% in size
In short: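 CHO cells stably expressing human CHRM1, seeded 18 h at 37 C/5% CO2, dye-loaded 1 h at 37 C, then given compound in agonist mode; intracellular calcium fluorescence read kinetically at 1 s intervals. Fifteen concentrations, three independent runs.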

[13] = cAMP Responsive Elements (CRE) small molecule agonists, cell-based qHTS assay (AID 1963590)
In short: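 CRE-bla HEK 293T cells in DMEM with 10% dialyzed FBS, NEAA, pyruvate and 25 mM HEPES were plated 18 h at 37 C/5% CO2, then exposed to compounds in DMSO for 3 h before LiveBLAzer B/G FRET substrate addition.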

[14] = cAMP Responsive Elements (CRE) small molecule antagonists, cell-based qHTS assay (AID 1963591; active = well fitted inhibition curve with a large enough effect in the signal ratio in the repeat runs, not every such curve was filed as active; the % refers to the signal ratio)
In short: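 CRE-bla HEK293T cells were plated 18 h at 37 °C/5% CO2, pinned with compound in DMSO, then stimulated with NKH477 at 0.25 uM final for 3 h. LiveBLAzer B/G FRET substrate was added and plates incubated 2 h at room temperature.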

[15] = target: Beta-2 adrenergic receptor (Homo sapiens) (UniProt P07550); test: Adrenergic beta2 receptor (ADRB2) small molecule antagonists, cell-based qHTS assay (AID 1963592); also: series mostly up to about 92 µM; nearly all actives have a fitted effect of over 50% in size
In short: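 Cells (CHO, stable ADRB2 overexpression) incubated 18-20hr at 37C; compounds added from DMSO; agonist mix (1nM isoproterenol, 100uM IBMX, 25uM Ro-20-1724) added; 0.5hr RT; d2-cAMP and anti-cAMP-cryptate added; 1hr RT; 665/615 nm read.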

[16] = target: D(2) dopamine receptor (Homo sapiens) (UniProt P14416); test: Dopamine D2 receptor (DRD2) small molecule antagonists, cell-based qHTS assay (AID 1963595; active = well fitted inhibition curve with a large enough effect in the signal ratio in the repeat runs, with a control signal flat; the % refers to the signal ratio)
In short: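 In this cell-based antagonist screen, compounds act for 10 min at room temperature before a 30 min challenge with 12 nM quinpirole and 200 nM NKH477. cAMP is quantified by HTRF competition in DRD2-HEK293 cells containing 0.1 mM Ro20-1724.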

[17] = p53 small molecule agonists, cell-based qHTS assay with human liver microsomes: qHTS cell viability counter screen (AID 1963579); also: nearly all actives have a fitted effect of over 45% in size
In short: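 Metabolically activated exposure: compounds, human liver microsomes and NADPH (0.5 mg/mL final apiece) were added to p53RE-bla cells seeded 5 h earlier, left 16 h at 37 C, and then assessed for viability by CellTiter-Glo luminescence.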

[18] = target: 5-hydroxytryptamine receptor 2A (Homo sapiens) (UniProt P28223); test: 5-hydroxytryptamine receptor 2A (HTR2A) small molecule agonists, cell-based qHTS assay (AID 1963587); also: nearly all actives have a fitted effect of over 30% in size
In short: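 HTR2A-CHO cells, plated 18 h at 37 C/5% CO2, dye-loaded 1 h at 37 C; compounds in DMSO added by pin tool (agonist mode). Intracellular calcium flux read as kinetic fluorescence on FDSS over 2 min at 1 s intervals.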

[19] = target: D(2) dopamine receptor (Homo sapiens) (UniProt P14416); test: Dopamine D2 receptor (DRD2) small molecule agonists, cell-based qHTS assay (AID 1963594); also: nearly all actives have a fitted effect of over 35% in size
In short: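 HEK293 cells stably expressing DRD2 were cultured 24 h at 37 C, then given Ro20-1724 (0.1 mM final) and compounds for 10 min at room temperature. NKH477 (200nM) was then added for 30 min. cAMP was read by HTRF.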

[20] = target: Beta-2 adrenergic receptor (Homo sapiens) (UniProt P07550); test: Adrenergic beta2 receptor (ADRB2) small molecule agonists, cell-based qHTS assay (AID 1963593);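 also: CHO cells stably overexpressing human ADRB2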
In short: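 CHO cells stably over-expressing ADRB2 were plated overnight at 37C, then dosed with compounds plus a stimulation mix containing 100uM IBMX and 25uM Ro-20-1724 for 0.5hr at room temperature. cAMP was measured by HTRF competition, 1hr.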
% is scaled to controls: 0 for no effect and ±100 for the full control effect.

D(2) dopamine receptor (Homo sapiens), sequence (P14416 whole entry, looked up): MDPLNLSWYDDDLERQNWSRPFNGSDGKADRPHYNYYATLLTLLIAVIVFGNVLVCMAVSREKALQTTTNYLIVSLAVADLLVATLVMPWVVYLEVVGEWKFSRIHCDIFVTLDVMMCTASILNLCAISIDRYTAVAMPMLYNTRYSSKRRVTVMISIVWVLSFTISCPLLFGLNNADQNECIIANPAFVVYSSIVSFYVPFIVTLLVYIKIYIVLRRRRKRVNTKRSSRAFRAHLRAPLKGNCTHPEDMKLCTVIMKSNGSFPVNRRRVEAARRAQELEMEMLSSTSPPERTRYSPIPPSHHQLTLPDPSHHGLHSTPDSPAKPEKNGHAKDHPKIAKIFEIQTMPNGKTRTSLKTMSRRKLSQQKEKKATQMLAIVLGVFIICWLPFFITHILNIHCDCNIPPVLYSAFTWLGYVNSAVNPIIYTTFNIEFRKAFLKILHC
5-hydroxytryptamine receptor 2A (Homo sapiens), sequence (P28223 whole entry, looked up): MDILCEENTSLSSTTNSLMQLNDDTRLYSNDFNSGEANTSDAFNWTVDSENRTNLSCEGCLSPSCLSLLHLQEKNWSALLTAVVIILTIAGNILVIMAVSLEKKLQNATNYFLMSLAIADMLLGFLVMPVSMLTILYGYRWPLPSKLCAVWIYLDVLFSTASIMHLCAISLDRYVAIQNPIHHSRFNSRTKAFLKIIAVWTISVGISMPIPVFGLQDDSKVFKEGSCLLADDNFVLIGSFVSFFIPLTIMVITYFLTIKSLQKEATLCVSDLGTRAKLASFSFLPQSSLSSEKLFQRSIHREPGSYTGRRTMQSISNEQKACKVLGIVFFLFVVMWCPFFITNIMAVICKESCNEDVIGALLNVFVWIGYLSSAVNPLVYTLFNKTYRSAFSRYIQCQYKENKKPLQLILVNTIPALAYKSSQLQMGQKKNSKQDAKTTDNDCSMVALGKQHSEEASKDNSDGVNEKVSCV
Gonadotropin-releasing hormone receptor (Homo sapiens), sequence (P30968 whole entry, looked up): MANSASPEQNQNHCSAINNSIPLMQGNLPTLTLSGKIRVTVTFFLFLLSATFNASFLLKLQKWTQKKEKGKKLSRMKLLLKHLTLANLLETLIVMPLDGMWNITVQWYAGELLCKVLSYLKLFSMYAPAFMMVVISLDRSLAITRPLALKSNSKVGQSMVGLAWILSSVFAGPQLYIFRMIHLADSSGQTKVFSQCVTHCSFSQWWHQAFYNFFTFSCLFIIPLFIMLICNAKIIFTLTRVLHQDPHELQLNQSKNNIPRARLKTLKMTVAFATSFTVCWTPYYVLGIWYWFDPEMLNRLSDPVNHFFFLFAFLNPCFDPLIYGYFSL
Beta-2 adrenergic receptor (Homo sapiens), sequence (P07550 whole entry, looked up): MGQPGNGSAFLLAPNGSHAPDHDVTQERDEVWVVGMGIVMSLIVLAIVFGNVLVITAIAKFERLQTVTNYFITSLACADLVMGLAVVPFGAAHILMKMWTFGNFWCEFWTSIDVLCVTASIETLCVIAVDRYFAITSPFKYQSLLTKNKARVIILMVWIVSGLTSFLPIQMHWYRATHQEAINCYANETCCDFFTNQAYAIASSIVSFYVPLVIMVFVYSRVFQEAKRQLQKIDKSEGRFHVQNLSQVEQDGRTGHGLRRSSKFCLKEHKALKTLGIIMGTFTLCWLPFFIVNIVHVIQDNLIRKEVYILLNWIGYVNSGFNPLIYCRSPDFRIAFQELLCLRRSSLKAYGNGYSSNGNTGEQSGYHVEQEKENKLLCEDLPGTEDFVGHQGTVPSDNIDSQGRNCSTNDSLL
KiSS-1 receptor (Homo sapiens), sequence (Q969F8 whole entry, looked up): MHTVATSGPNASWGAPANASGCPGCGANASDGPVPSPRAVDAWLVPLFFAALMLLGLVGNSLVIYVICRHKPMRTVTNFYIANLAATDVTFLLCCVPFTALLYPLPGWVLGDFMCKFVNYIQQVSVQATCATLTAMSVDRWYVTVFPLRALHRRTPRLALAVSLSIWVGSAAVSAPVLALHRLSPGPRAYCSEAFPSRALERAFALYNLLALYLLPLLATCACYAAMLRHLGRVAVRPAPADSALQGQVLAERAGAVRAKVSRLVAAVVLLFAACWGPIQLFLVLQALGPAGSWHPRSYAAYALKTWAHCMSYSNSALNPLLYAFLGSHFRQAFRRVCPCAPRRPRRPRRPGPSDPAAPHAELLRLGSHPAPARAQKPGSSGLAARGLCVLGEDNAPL
Muscarinic acetylcholine receptor M1 (Homo sapiens), sequence (P11229 whole entry, looked up): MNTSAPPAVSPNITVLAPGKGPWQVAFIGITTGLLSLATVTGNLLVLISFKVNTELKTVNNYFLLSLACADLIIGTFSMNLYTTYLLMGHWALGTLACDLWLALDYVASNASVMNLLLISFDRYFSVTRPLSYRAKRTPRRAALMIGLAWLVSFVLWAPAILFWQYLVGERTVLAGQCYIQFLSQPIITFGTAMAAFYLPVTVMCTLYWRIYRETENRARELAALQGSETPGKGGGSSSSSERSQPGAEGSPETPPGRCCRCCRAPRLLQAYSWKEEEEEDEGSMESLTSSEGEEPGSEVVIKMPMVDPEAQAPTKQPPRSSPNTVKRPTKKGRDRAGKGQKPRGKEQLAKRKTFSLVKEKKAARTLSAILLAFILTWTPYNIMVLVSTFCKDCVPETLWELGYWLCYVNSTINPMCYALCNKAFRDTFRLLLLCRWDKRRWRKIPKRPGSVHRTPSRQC

N=C(N)N
inactive: Potency [1] | Potency [2] | Potency [3] | Potency [4] | Potency [5] | Potency [6] | Potency [7] | Potency [8] | Potency [9] | Potency [10] | Potency [11] | Potency [12] | Potency [13] | Potency [14] | Potency [15] | Potency [16]

CC(C)c1ccccc1
inactive: Potency [1] | Potency [2] | Potency [3] | Potency [4] | Potency [5] | Potency [6] | Potency [17] | Potency [8] | Potency [9] | Potency [10] | Potency [18] | Potency [11] | Potency [12] | Potency [13] | Potency [15] | Potency [19] | Potency [16]

C=CC(C)=CCC=C(C)C
inactive: Potency [1] | Potency [2] | Potency [3] | Potency [4] | Potency [5] | Potency [6] | Potency [17] | Potency [8] | Potency [9] | Potency [10] | Potency [18] | Potency [11] | Potency [12] | Potency [13] | Potency [15] | Potency [20] | Potency [19] | Potency [16]

C1CCC2=NCCCN2CC1
inactive: Potency [1] | Potency [2] | Potency [3] | Potency [4] | Potency [5] | Potency [6] | Potency [7] | Potency [8] | Potency [9] | Potency [10] | Potency [18] | Potency [11] | Potency [12] | Potency [13] | Potency [15] | Potency [19] | Potency [16]

C=C[Si]1(C)O[Si](C)(C=C)O[Si](C)(C=C)O[Si](C)(C=C)O1 (centres undefined)
inactive: Potency [1] | Potency [2] | Potency [3] | Potency [4] | Potency [5] | Potency [6] | Potency [7] | Potency [8] | Potency [9] | Potency [10] | Potency [18] | Potency [11] | Potency [12] | Potency [13] | Potency [14] | Potency [15] | Potency [19] | Potency [16]

O=C(C(=O)c1ccc(Br)cc1)c1ccc(Br)cc1
inactive: activity change, negative = cytotoxicity [1] -1.93% [at 19 µM] | activity change [2] 0.0439% [at 11.8 µM, stronger effect = higher value] | activation [3] 0.431% [at 15.8 µM] | activation [4] -0.382% [at 11.8 µM] | activation [5] -9.98% [at 13.5 µM] | activation [6] -6.75% [at 13.6 µM] | activity change, negative = cytotoxicity [17] -13.3% [at 13.5 µM] | activity change, negative = cytotoxicity [8] -2.62% [at 13.5 µM] | activity, negative = inhibition [10] 10.2% [at 12.7 µM] | activation [18] 2.38% [at 15.9 µM] | activity, negative = inhibition [11] 5.04% [at 12.6 µM] | activation [12] -0.452% [at 15.8 µM] | activation [13] -0.367% [at 19 µM]

CCCC(=O)OC(C)(C)Cc1ccccc1
inactive: Potency [1] | Potency [2] | Potency [3] | Potency [4] | Potency [5] | Potency [6] | Potency [7] | Potency [8] | Potency [9] | Potency [10] | Potency [18] | Potency [11] | Potency [12] | Potency [13] | Potency [20] | Potency [19] | Potency [16]

CCC(C)(C)C1CCC(O)CC1 (centres undefined)
inactive: Potency [1] | Potency [2] | Potency [3] | Potency [4] | Potency [5] | Potency [6] | Potency [7] | Potency [8] | Potency [9] | Potency [10] | Potency [18] | Potency [11] | Potency [12] | Potency [13] | Potency [14] | Potency [15] | Potency [19] | Potency [16]

From PubChem BioAssay (Tox21)
